In all, about 310,000 compounds went through this assay and about 14,000 (4.5%) showed an effect of 50% or more. Effects have a minus sign here. The entries come from a sample that favours strong results as a whole.
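Also: peak tail current of the secondary pulse compared with the same well before compound.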

The target of this assay is human ether-à-go-go-related gene (hERG) potassium channel (human, UniProt Q12809). The assay is described as follows: primary screen, population patch clamp on CHO cells stably expressing hERG; higher = less effect of the substance.
Chain of human ether-à-go-go-related gene (hERG) potassium channel (Q12809 whole entry, looked up): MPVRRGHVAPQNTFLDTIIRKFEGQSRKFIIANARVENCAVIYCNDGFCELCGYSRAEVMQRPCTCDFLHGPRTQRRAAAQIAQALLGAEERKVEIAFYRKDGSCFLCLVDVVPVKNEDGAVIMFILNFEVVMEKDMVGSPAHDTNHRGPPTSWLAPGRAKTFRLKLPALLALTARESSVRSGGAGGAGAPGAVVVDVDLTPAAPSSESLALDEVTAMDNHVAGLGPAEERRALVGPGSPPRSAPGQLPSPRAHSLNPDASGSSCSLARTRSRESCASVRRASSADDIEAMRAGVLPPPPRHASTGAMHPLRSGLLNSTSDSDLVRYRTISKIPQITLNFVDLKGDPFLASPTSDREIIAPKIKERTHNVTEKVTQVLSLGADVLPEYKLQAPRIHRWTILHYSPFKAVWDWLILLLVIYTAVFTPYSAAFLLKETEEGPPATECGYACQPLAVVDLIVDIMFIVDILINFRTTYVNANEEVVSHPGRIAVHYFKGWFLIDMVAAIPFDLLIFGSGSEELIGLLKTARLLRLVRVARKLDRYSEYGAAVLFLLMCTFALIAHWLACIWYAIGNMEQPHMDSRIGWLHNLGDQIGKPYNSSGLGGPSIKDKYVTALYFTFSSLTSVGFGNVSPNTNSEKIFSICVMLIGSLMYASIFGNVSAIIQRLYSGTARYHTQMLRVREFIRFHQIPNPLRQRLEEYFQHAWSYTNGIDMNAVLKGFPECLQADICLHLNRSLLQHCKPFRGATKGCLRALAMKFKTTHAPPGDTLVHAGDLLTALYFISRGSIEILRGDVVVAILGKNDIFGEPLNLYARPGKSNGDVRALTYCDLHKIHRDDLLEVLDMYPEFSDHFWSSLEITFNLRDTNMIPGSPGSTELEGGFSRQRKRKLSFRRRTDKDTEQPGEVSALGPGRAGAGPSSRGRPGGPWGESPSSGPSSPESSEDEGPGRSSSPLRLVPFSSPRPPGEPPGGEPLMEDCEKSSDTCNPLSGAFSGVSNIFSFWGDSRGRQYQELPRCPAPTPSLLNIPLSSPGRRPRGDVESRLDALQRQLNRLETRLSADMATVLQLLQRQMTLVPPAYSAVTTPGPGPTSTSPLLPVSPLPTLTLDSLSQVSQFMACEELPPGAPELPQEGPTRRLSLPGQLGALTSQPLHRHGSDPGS
Regarding `Cc1cccc(NC(=O)N2CCCCCC2)c1`, the “hERG current change (%, negative = inhibition) at 10uM” value was -8.87%.
As to `CCOC(=O)c1c(C)n(C)c2c(C)cc(O)c(OC(=O)CC)c12`, the “hERG current change (%, negative = inhibition) at 10uM” value was 7.65%.
For `O=C(Nc1cccc(S(=O)(=O)N2CCCCC2)c1)C1CCN(C(=O)c2ccc(Cl)cc2)CC1`, the “hERG current change (%, negative = inhibition) at 10uM” value is on record as -31.7%.
To `CCC(C)(C)NC(=O)C1c2ccccc2Oc2ccccc21` belongs 23%; to `O=C(NCCNS(=O)(=O)c1ccccc1)c1ccc([N+](=O)[O-])cc1`, -12%; to `CCOc1ccccc1OCCC(=O)OCC(=O)c1ccc[nH]1`, -16.2%.
To `Brc1ccc(CSc2nnc(-c3ccccn3)n2Cc2ccco2)cc1` belongs -16.8%; to `CCOC(=O)c1[nH]c2ccc(OC)cc2c1NS(=O)(=O)c1ccc(Cl)s1`, 12.9%; to `COc1ccc(N(C(=O)CNC(=O)c2cccs2)C(C(=O)NCC2CCCO2)c2ccccc2)cc1OC` (stereo not shown), 4.94%.
Regarding `CCCCn1c(CN2CCN(C)CC2)nc2ccccc21`, the “hERG current change (%, negative = inhibition) at 10uM” value is -67.1%.
Turning to `CN(C)CCCN(C(=O)c1ccc(S(=O)(=O)N2CCOCC2)cc1)c1nc2cc3c(cc2s1)OCO3.Cl`, the “hERG current change (%, negative = inhibition) at 10uM” value is on record as -61.4%.
As to `Cc1ccc(CNS(=O)(=O)c2c(N)n(C)c(=O)n(C)c2=O)cc1`, the “hERG current change (%, negative = inhibition) at 10uM” value is listed as 8.77%.
As to `CC1CCN(S(=O)(=O)N2CCC(C(=O)NCCc3ccccc3)CC2)CC1`, the “hERG current change (%, negative = inhibition) at 10uM” value is 2.8%.
`Fc1ccc(N2CCN(c3cnc4ccccc4n3)CC2)cc1`: the “hERG current change (%, negative = inhibition) at 10uM” value is listed as 6.24%.
With `C/C(=N\NC(=O)CCc1ccc(S(=O)(=O)N2CCOCC2)cc1)c1ccc(Br)cc1`, the “hERG current change (%, negative = inhibition) at 10uM” value is given as 6.98%.
With `CCOC(=O)C1CCCN(Cc2ccccc2C)C1` (stereo not shown), the “hERG current change (%, negative = inhibition) at 10uM” value worked out at -15.1%.
To `Cc1ccc2sc(N(CCCN(C)C)C(=O)c3ccc(S(=O)(=O)N4CCOCC4)cc3)nc2c1C.Cl` belongs -35.9%; to `Cc1ccccc1C(=O)Nc1ccc(N2CCN(C)CC2)nc1`, -1.6%.
In the case of `CCOC(=O)COc1c(OC)cc(Cl)cc1C1Nc2ccccc2C(=O)N1c1cccc(C)c1` (stereo not shown), the “hERG current change (%, negative = inhibition) at 10uM” value is -8.45%.
To `COc1cc(NC(=O)CCc2nnc3ccc(N4CCN(c5cccc(OC)c5)CC4)nn23)cc(OC)c1` belongs 7.07%; to `CC(/C=N/Nc1ccc2nncn2n1)=C\c1ccccc1`, -51.8%.
As to `COc1ccc(-c2cc(=O)c3cc(OC)c(OC)cc3[nH]2)cc1`, the “hERG current change (%, negative = inhibition) at 10uM” value was -5.83%.
Regarding `Cc1cccc(OCC(O)CN2CCc3ccccc3C2)c1.Cl` (stereo not shown), the “hERG current change (%, negative = inhibition) at 10uM” value is reported as -38%.
`OC(CN1CCN(C(c2ccccc2)c2ccccc2)CC1)c1ccccc1` (stereo not shown): the “hERG current change (%, negative = inhibition) at 10uM” value was -30.8%.
To `Cc1ccc(NC(=O)CN(C)C(=S)NC2CC2)cc1` belongs 16.4%.
To `O=S(=O)(c1ccc(F)cc1)N1CCN(C(=S)NCc2ccccc2)CC1` belongs 13.8%; to `O=C1C=C(NNC(=O)c2ccncc2)CC(c2ccccc2)C1` (stereo not shown), -1.64%; to `CC(CC(=O)N1CCN(c2ccccc2)CC1)S(=O)(=O)c1ccc2c(c1)NC(=O)CO2` (stereo not shown), -20.1%.
To `CCOC(=O)c1ccc(Oc2c(C)oc3cc(OS(C)(=O)=O)ccc3c2=O)cc1` belongs -66%; to `Cc1ccc(OCC(=O)Nc2ccc3c(c2)nc(CCN2CCOCC2)n3C)cc1`, -51.3%.
For the molecule `O=C(CSc1nnc(-c2ccc(F)cc2)o1)Nc1ccc(S(=O)(=O)N2CCCC2)cc1`, the “hERG current change (%, negative = inhibition) at 10uM” value worked out at -2.73%.
Under `Cc1cccc(-n2c(SCc3cc(=O)n4ccsc4n3)nc3ccccc3c2=O)c1` stands -5.76%.
Consider `COc1ccc(/C(O)=C2/C(=O)C(=O)N(CCN(C)C)C2c2ccc(F)cc2)cc1Cl` (stereo not shown), for which the “hERG current change (%, negative = inhibition) at 10uM” value is 13.8%.
To `O=S1(=O)N=C(N(Cc2cccs2)c2ccc(O)cc2)c2ccccc21` belongs -39.1%; to `O=C1CCCCC/C1=N/Nc1ccc(OCc2ccccc2)cc1`, 17.3%.
To `CCC(=O)c1ccc(N2CCN(C(=O)c3ccccc3)CC2)c(F)c1` belongs -70.1%; to `Cc1ccc(NC(=O)c2sc3ncnc(N4CCN(c5ccccn5)CC4)c3c2C)c(C)c1`, -48.4%.
Under `Cc1ccc2c(c1)N(CC(=O)N1CCCC1)C(=O)C(C)O2` (stereo not shown) stands 19.4%; under `CN(C)C1(CNC(=O)c2ccc(Cl)c(S(=O)(=O)NCc3ccco3)c2)CCCCC1`, -37.3%; under `Cc1ccccc1C(=O)Nc1nnc(-c2cccnc2)o1`, 18.4%.

These data come from publication PMC4336329 (PLoS ONE, 2015).
